# Measurements: paper PMC9838217, “Structure of SALL4 zinc finger domain reveals link between AT-rich DNA binding and Okihiro syndrome”
# Substitutions are numbered along the chain they refer to.
# Tests used:
# Assay in all cases: HT-SELEX; high values mean tight binding
# Conditions in all cases: protein: recombinant; vector His6-GST; dsDNA, one strand shown
# SALL4 ZFC4 WT (HT-SELEX) = target: T1, SALL4 ZFC4 WT (HT-SELEX) (Mus musculus, UniProt Q8BX22 870-940)
# T1 sequence: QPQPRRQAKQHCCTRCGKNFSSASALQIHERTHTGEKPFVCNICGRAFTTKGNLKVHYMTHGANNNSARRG
# In short: (§1)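 Binding signal is expressed as fold change in each canonical k-mer's read fraction over the initial random library. To obtain it, 1 µg of purified recombinant mouse SALL4 zinc finger cluster 4 (residues 870–940) was incubated for 10 min at room temperature with library DNA (1.5 µg first cycle, 200 ng later cycles) in 100 µl of 10 mM Tris–HCl pH 7.5, 50 mM NaCl, poly(dI-dC) and DTT. Ni2+ bead-captured complexes went through washing, PCR amplification and reselection for up to 6 cycles, in triplicate, before MiSeq sequencing and scanning for 6-mers.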
# [1] = target: T2, SALL4 ZFC4 R900W (HT-SELEX) (Mus musculus, UniProt Q8BX22 870-940, R900W)
# T2 sequence: T1 sequence with R31W
# In short: as §1
# [2] = target: T3, SALL4 ZFC4 G921D (HT-SELEX) (Mus musculus, UniProt Q8BX22 870-940, G921D)
# T3 sequence: T1 sequence with G52D
# In short: as §1
Sequence,binding signal (SALL4 ZFC4 WT (HT-SELEX)),binding signal [1],binding signal [2]
CTTCAC,0.856 ± 0.0564 fold-change vs cycle 0,1.04 ± 0.0731 fold-change vs cycle 0,1.03 ± 0.0678 fold-change vs cycle 0
ATCATA,2.91 ± 0.29 fold-change vs cycle 0,2.08 ± 0.118 fold-change vs cycle 0,1.88 ± 0.177 fold-change vs cycle 0
AAAGGC,0.475 ± 0.0422 fold-change vs cycle 0,0.571 ± 0.0175 fold-change vs cycle 0,0.688 ± 0.0599 fold-change vs cycle 0
ATTGAG,1.27 ± 0.0638 fold-change vs cycle 0,1.38 ± 0.0358 fold-change vs cycle 0,1.36 ± 0.122 fold-change vs cycle 0
AATCAC,1.31 ± 0.0497 fold-change vs cycle 0,1.46 ± 0.03 fold-change vs cycle 0,1.42 ± 0.0791 fold-change vs cycle 0
AAACCA,1.14 ± 0.0582 fold-change vs cycle 0,1.23 ± 0.0362 fold-change vs cycle 0,1.24 ± 0.0488 fold-change vs cycle 0
AAAGAT,2.08 ± 0.0847 fold-change vs cycle 0,2.1 ± 0.102 fold-change vs cycle 0,1.84 ± 0.163 fold-change vs cycle 0
ACAAGG,0.796 ± 0.0489 fold-change vs cycle 0,0.976 ± 0.041 fold-change vs cycle 0,0.945 ± 0.0282 fold-change vs cycle 0
AGGACC,0.441 ± 0.038 fold-change vs cycle 0,0.54 ± 0.0359 fold-change vs cycle 0,0.632 ± 0.0389 fold-change vs cycle 0
AGTGTC,0.664 ± 0.023 fold-change vs cycle 0,0.81 ± 0.0199 fold-change vs cycle 0,0.9 ± 0.0262 fold-change vs cycle 0
GCACAA,0.447 ± 0.00967 fold-change vs cycle 0,0.507 ± 0.00524 fold-change vs cycle 0,0.634 ± 0.0509 fold-change vs cycle 0
CAATGA,1.32 ± 0.056 fold-change vs cycle 0,1.47 ± 0.0677 fold-change vs cycle 0,1.4 ± 0.0741 fold-change vs cycle 0
CCAGAG,0.463 ± 0.0303 fold-change vs cycle 0,0.544 ± 0.0428 fold-change vs cycle 0,0.625 ± 0.0553 fold-change vs cycle 0
AGGGTA,0.87 ± 0.0133 fold-change vs cycle 0,1 ± 0.0465 fold-change vs cycle 0,0.989 ± 0.0135 fold-change vs cycle 0
CATACG,0.727 ± 0.0223 fold-change vs cycle 0,0.792 ± 0.0487 fold-change vs cycle 0,0.858 ± 0.0517 fold-change vs cycle 0
ATCGTG,0.701 ± 0.0455 fold-change vs cycle 0,0.775 ± 0.0256 fold-change vs cycle 0,0.876 ± 0.0311 fold-change vs cycle 0
AACTCA,1.37 ± 0.0562 fold-change vs cycle 0,1.48 ± 0.0196 fold-change vs cycle 0,1.4 ± 0.113 fold-change vs cycle 0
ATGCGA,0.525 ± 0.0387 fold-change vs cycle 0,0.556 ± 0.0155 fold-change vs cycle 0,0.689 ± 0.0646 fold-change vs cycle 0
TCTTCA,1.42 ± 0.033 fold-change vs cycle 0,1.6 ± 0.094 fold-change vs cycle 0,1.48 ± 0.131 fold-change vs cycle 0
CGAGAC,0.365 ± 0.0341 fold-change vs cycle 0,0.454 ± 0.0153 fold-change vs cycle 0,0.565 ± 0.0671 fold-change vs cycle 0

Sequence,binding signal (SALL4 ZFC4 WT (HT-SELEX)),binding signal [1],binding signal [2]
AGATTA,2.21 ± 0.147 fold-change vs cycle 0,2.14 ± 0.14 fold-change vs cycle 0,1.86 ± 0.198 fold-change vs cycle 0
AACGGA,0.714 ± 0.0406 fold-change vs cycle 0,0.846 ± 0.0545 fold-change vs cycle 0,0.859 ± 0.0492 fold-change vs cycle 0
AACCCT,0.85 ± 0.042 fold-change vs cycle 0,0.958 ± 0.0297 fold-change vs cycle 0,0.971 ± 0.0387 fold-change vs cycle 0
ATTAAA,3.73 ± 0.281 fold-change vs cycle 0,2.54 ± 0.18 fold-change vs cycle 0,2.14 ± 0.26 fold-change vs cycle 0
AGGACT,0.864 ± 0.0148 fold-change vs cycle 0,0.994 ± 0.0593 fold-change vs cycle 0,1.02 ± 0.0375 fold-change vs cycle 0
GCAATA,1.12 ± 0.0362 fold-change vs cycle 0,1.04 ± 0.028 fold-change vs cycle 0,1.11 ± 0.028 fold-change vs cycle 0
ATCTAG,1.35 ± 0.0842 fold-change vs cycle 0,1.48 ± 0.0373 fold-change vs cycle 0,1.41 ± 0.108 fold-change vs cycle 0
CTACTC,0.863 ± 0.0395 fold-change vs cycle 0,0.998 ± 0.0566 fold-change vs cycle 0,0.992 ± 0.0109 fold-change vs cycle 0
CTGAAA,1.19 ± 0.0701 fold-change vs cycle 0,1.28 ± 0.0787 fold-change vs cycle 0,1.21 ± 0.0732 fold-change vs cycle 0
ACTGCT,0.712 ± 0.054 fold-change vs cycle 0,0.797 ± 0.0817 fold-change vs cycle 0,0.89 ± 0.0309 fold-change vs cycle 0
AAATCG,0.874 ± 0.0288 fold-change vs cycle 0,0.918 ± 0.0124 fold-change vs cycle 0,1.02 ± 0.0396 fold-change vs cycle 0
ACCTTA,1.43 ± 0.0462 fold-change vs cycle 0,1.6 ± 0.0314 fold-change vs cycle 0,1.44 ± 0.0668 fold-change vs cycle 0
ACACCC,0.416 ± 0.0284 fold-change vs cycle 0,0.506 ± 0.0389 fold-change vs cycle 0,0.581 ± 0.0534 fold-change vs cycle 0
GAATGA,1.42 ± 0.0437 fold-change vs cycle 0,1.57 ± 0.0566 fold-change vs cycle 0,1.43 ± 0.0639 fold-change vs cycle 0
CAACCA,0.686 ± 0.0177 fold-change vs cycle 0,0.804 ± 0.0166 fold-change vs cycle 0,0.877 ± 0.0338 fold-change vs cycle 0
AATAAG,2.35 ± 0.133 fold-change vs cycle 0,2.15 ± 0.175 fold-change vs cycle 0,1.86 ± 0.227 fold-change vs cycle 0
GGGTAA,0.818 ± 0.0379 fold-change vs cycle 0,0.955 ± 0.0325 fold-change vs cycle 0,0.918 ± 0.0131 fold-change vs cycle 0
AGTCTG,0.76 ± 0.0287 fold-change vs cycle 0,0.869 ± 0.0157 fold-change vs cycle 0,0.92 ± 0.0107 fold-change vs cycle 0
CACTAA,1.22 ± 0.0467 fold-change vs cycle 0,1.38 ± 0.0225 fold-change vs cycle 0,1.29 ± 0.0518 fold-change vs cycle 0
TTAAAA,2.8 ± 0.232 fold-change vs cycle 0,2.26 ± 0.146 fold-change vs cycle 0,1.97 ± 0.21 fold-change vs cycle 0

Sequence,binding signal (SALL4 ZFC4 WT (HT-SELEX)),binding signal [1],binding signal [2]
AACGTA,1.18 ± 0.0508 fold-change vs cycle 0,1.3 ± 0.0339 fold-change vs cycle 0,1.23 ± 0.0704 fold-change vs cycle 0
ATACAA,2 ± 0.0726 fold-change vs cycle 0,1.98 ± 0.0733 fold-change vs cycle 0,1.76 ± 0.0991 fold-change vs cycle 0
GAGCTA,0.677 ± 0.0225 fold-change vs cycle 0,0.747 ± 0.0353 fold-change vs cycle 0,0.858 ± 0.0136 fold-change vs cycle 0
AGCCAA,0.49 ± 0.0194 fold-change vs cycle 0,0.55 ± 0.00629 fold-change vs cycle 0,0.698 ± 0.0739 fold-change vs cycle 0
AAGAAG,1.4 ± 0.0333 fold-change vs cycle 0,1.63 ± 0.0977 fold-change vs cycle 0,1.45 ± 0.147 fold-change vs cycle 0
AGTGAC,0.776 ± 0.012 fold-change vs cycle 0,0.91 ± 0.0317 fold-change vs cycle 0,0.973 ± 0.0424 fold-change vs cycle 0
AGCAGA,0.694 ± 0.0089 fold-change vs cycle 0,0.815 ± 0.0131 fold-change vs cycle 0,0.857 ± 0.0135 fold-change vs cycle 0
AATAGT,1.96 ± 0.0795 fold-change vs cycle 0,1.94 ± 0.0794 fold-change vs cycle 0,1.77 ± 0.136 fold-change vs cycle 0
ATCTTA,2.21 ± 0.106 fold-change vs cycle 0,2.19 ± 0.133 fold-change vs cycle 0,1.92 ± 0.224 fold-change vs cycle 0
AGCAAA,0.996 ± 0.0354 fold-change vs cycle 0,1.04 ± 0.0692 fold-change vs cycle 0,1.07 ± 0.0335 fold-change vs cycle 0
AACAGT,1.28 ± 0.0479 fold-change vs cycle 0,1.41 ± 0.0726 fold-change vs cycle 0,1.35 ± 0.0692 fold-change vs cycle 0
CACTCC,0.513 ± 0.0257 fold-change vs cycle 0,0.603 ± 0.0288 fold-change vs cycle 0,0.684 ± 0.0287 fold-change vs cycle 0
CAAATA,1.9 ± 0.117 fold-change vs cycle 0,1.72 ± 0.1 fold-change vs cycle 0,1.55 ± 0.137 fold-change vs cycle 0
GAACAA,1.17 ± 0.0569 fold-change vs cycle 0,1.32 ± 0.0741 fold-change vs cycle 0,1.28 ± 0.0879 fold-change vs cycle 0
AACGGT,0.689 ± 0.0523 fold-change vs cycle 0,0.7682 ± 0.0076 fold-change vs cycle 0,0.832 ± 0.0229 fold-change vs cycle 0
AGTAAT,2.39 ± 0.144 fold-change vs cycle 0,2.3 ± 0.183 fold-change vs cycle 0,1.99 ± 0.219 fold-change vs cycle 0
AATAAA,3.71 ± 0.274 fold-change vs cycle 0,2.68 ± 0.197 fold-change vs cycle 0,2.21 ± 0.297 fold-change vs cycle 0
CGGTCA,0.331 ± 0.0331 fold-change vs cycle 0,0.405 ± 0.0336 fold-change vs cycle 0,0.52 ± 0.0692 fold-change vs cycle 0
CATTTA,1.86 ± 0.0709 fold-change vs cycle 0,1.83 ± 0.108 fold-change vs cycle 0,1.69 ± 0.163 fold-change vs cycle 0
AGACTG,0.764 ± 0.0533 fold-change vs cycle 0,0.926 ± 0.0316 fold-change vs cycle 0,0.92 ± 0.0254 fold-change vs cycle 0
